# Assay outcomes deposited in PubChem by SRMLSC.
# Spn MK inh – inhibitors of Streptococcus pneumoniae mevalonate kinase; purified MK, PK/LDH-coupled NADH absorbance 340 nm; inhibition, % at 10 µM; 65,000 compounds, 0.48% hits;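 active means ranked among the strongest by inhibition in the single 10 µM screen, a fixed top-ranked set picked for dose follow-up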
# Fluor 339 460 – intrinsic fluorescence of library compounds, ex339/em460 – biochemical, MLSMR library, data from DPM-DC assay, artefact control, profiling panel; compound autofluorescence, ex339/em460 nm, NADH buffer; stronger effect = higher value; 1 = no-compound wells, NADH background; fluorescence fold increase at 10 µM; 65,000 compounds, 5.5% hits;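 active means at 10 µM, mean starting fluorescence two-fold or more over control wells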;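 further: signal is the first read of a kinetic run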
# NADH enzymes – inhibitors of enzymes used to reach an NAD/NADH endpoint; AID 774; IC50, µM (titrated, usually from 10 µM), for the others: at the top dose inhibition; coupled PK/LDH NADH assays, four targets; 65,000 compounds, 0.02% hits;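 active means single-dose screening hits from any of four coupled enzyme assays that gave an IC50 when retested across doses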;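 further: the DPM-DC format reads NADH fluorescence rather than 340 nm absorbance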
# Spn PMK inh – S. pneumoniae PMK inhibition | 65,000 compounds, 0.49% hits | purified PMK, PK/LDH-coupled NADH absorbance 340 nm | inhibition, % at 10 µM | AID 539;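 active means top-ranked compounds by inhibition in the single 10 µM screen, taking a fixed number of the strongest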;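 further: 0% = full reaction with DMSO carrier and 100% = background rate without enzyme reaction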
# DPM-DC inhibit – inhibitors of Streptococcus pneumoniae diphosphomevalonate decarboxylase | calls only at 10 µM | 65,000 compounds, 0.49% hits | AID 556 | purified DPM-DC, PK/LDH coupled NADH fluorescence;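 active means the 320 compounds with the highest percent inhibition in the single-dose primary screen, excluding strongly autofluorescent ones, cut at about 32% in these data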;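 further: kinetic rate of NADH fluorescence loss reporting ADP formed by the decarboxylase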
# A340 absorber – absorbance at 340 nm | compound absorbance at 340 nm, fold over control | fold change at 10 µM | 65,000 tested, under 10 active;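 active means at 10 µM dose, initial 340 nm absorbance at least 2 fold that of control wells; inactive means change under 2 fold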;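 further: initial absorbance extrapolated from kinetic A340 decline of NADH oxidation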
# * = called active by the depositor; i = inactive; x = no result given; + = active, no number. Rows were chosen to be rich in hits. Some 6.3% of all compounds tested hit in one or more screens of this group.
SMILES,Spn MK inh,Fluor 339 460,NADH enzymes,Spn PMK inh,DPM-DC inhibit,A340 absorber
CCOC(=O)C(C(=O)OCC)C(CC(=O)C1CC1)c1ccccc1 (stereo not given),0,1.1,0%,1,i,1
COC(=O)c1sc2nc(-c3ccco3)ccc2c1N,18,2.9*,24%,0,+,1.2
CCOc1ccc2[nH]c(=O)c(CN(CC3COCCO3)C(=O)c3ccco3)cc2c1 (stereo not given),5,4*,11%,17,x,1
NC(=O)CSc1nnc(COc2ccccc2)n1C1CCCCC1,29,1.1,14%,8,i,0.99
Cn1c(SCC(=O)N2CCCCC2)nc2cccnc21,8,1.1,7%,13,i,0.99
COC(=O)c1ccsc1NC(=O)c1ccc2c(c1)OCCO2,5,2.1*,6%,7,x,1.1
CCOc1ccc(C2C(C(=O)OC)=CN(CCOC)C=C2C(=O)OC)cc1,6,2.5*,3%,0,x,1.1
CCS(=O)(=O)N1Cc2ccccc2CC1C(=O)N1CCN(c2cccc(C)c2C)CC1 (stereo not given),9,1.1,5%,7,i,1
O=C(NCc1ccc2c(c1)OCO2)c1ccc(C2SCC(=O)N2Cc2ccco2)cc1 (stereo not given),8,1.2,5%,6,i,1
O=C(Nc1cccc(-c2cnc3ccccc3n2)c1)c1ccco1,0,1.1,2%,0,i,1.1
O=C(CSc1n[nH]c(-c2ccc(S(=O)(=O)N3CCCCC3)cc2)n1)Nc1nccs1,5,2.6*,10%,7,i,1.1
Cc1c(C(=O)O)cnc2cc(-c3ccc(Cl)cc3)nn12,9,2.1*,7%,4,x,1.1
Fc1ccccc1OCCCN1CCOCC1,52*,1.1,17%,0,i,1.1
O=C(c1ccco1)N1CCN(C(=O)c2cc(-c3ccncc3)nc3ccc(Br)cc23)CC1,4,1.1,4%,5,i,1.1
CCN=c1sc(C(=O)NCCc2ccccc2)cc(=O)n1CC,0,1,8%,25*,i,1.1
COc1ccc(S(=O)(=O)Cc2ccccc2)cc1N,x,1.1,1%,1,i,0.97
CC(=O)Oc1ccc2oc(C)c(C(=O)N3CCOCC3)c2c1,0,1.1,0%,0,i,1
CC1=C(C(=O)OC(C)C)C(c2cccnc2)C2=C(CCCC2=O)N1 (stereo not given),7,2.2*,4%,0,x,1.1
CCOC(=O)c1ccc(CNC(=O)c2cc(C(C)(C)C)oc2C)o1,2,1.1,2%,4,i,1
Cc1cccn2c(N)c(-c3ccccc3)nc12,0,2.1*,6%,12,x,1.1
COc1ccc(CN(C)CCc2ccccn2)cc1OC,8,1,9%,18,i,1
COc1ccc(-c2cc(C(F)F)n3ncc(C(=O)N4CCN5CCCC5C4)c3n2)cc1 (stereo not given),13,3.6*,9%,5,x,1.1
O=C(Nn1cnnc1)c1cc2cc(Br)ccc2oc1=O,9,1.2,9%,9,i,1.1
COCCCn1c(=NC(=O)c2ccncc2)c(C#N)cc2c(=O)n3cccc(C)c3nc21,9,3.9*,5%,0,x,1.1
CCN(CC)C(=O)CSc1ccccc1N,4,1.1,6%,14,i,1
SMILES,Spn MK inh,Fluor 339 460,NADH enzymes,Spn PMK inh,DPM-DC inhibit,A340 absorber
O=C1NCCCC1C(=O)N1CCN(C(=O)C2CCCNC2=O)CC1 (stereo not given),4,1.1,7%,18,i,0.98
CCOC(=O)c1[nH]c2cc3c(cc2c1NC(=O)CN1CC(C)CC(C)C1)OCO3 (stereo not given),4,2.4*,4%,4,x,1.1
CCn1c(COc2ccccc2C)nnc1SCC(=O)N1CCCCC1,1,1.1,9%,27*,i,0.96
Cc1ccc(N(CC(=O)O)S(C)(=O)=O)cc1Cl,4,1.1,6%,13,i,1
COC(=O)Cn1ncc2c(C)n(Cc3ccccc3)c(C)c2c1=O,3,1.1,1%,0,i,0.98
c1ccc(-n2c(-c3ccncc3)nnc2-c2cccs2)cc1,10,1.3,10%,11,i,1
CCOC(=O)C1=C(C)NC2=C(C(=O)CC(C)(C)C2)C1c1ccc(N(C)C)cc1 (stereo not given),0,1.2,4%,0,i,1
CCOc1ccccc1Oc1c(C)oc2cc(OC(=O)N3CCOCC3)ccc2c1=O,4,1.1,4%,7,i,1
N=c1c(C(=O)NCc2ccco2)cc2c(=O)n3ccccc3nc2n1Cc1ccc(Cl)cc1,6,2.5*,7%,5,i,1.1
c1ccc2c(c1)[nH]c1c(N3CCOCC3)ncnc12,3,1.7,5%,2,i,1.1
COc1cccc(NC(=O)c2nc3ncccn3n2)c1,4,1.1,4%,8,i,1
CCOC(=O)CSc1nnc(-c2cccnc2)n1Cc1ccccc1,9,1,5%,3,i,0.97
Cc1nc2ccccc2c(=O)n1/N=C/c1cccnc1,4,1,1%,0,i,1.1
CC(=O)c1ccc(S(=O)(=O)N(Cc2cc3cc4c(cc3[nH]c2=O)OCCO4)CC2CCCO2)cc1 (stereo not given),x,1.2,3%,5,i,1
COCCOC(=O)C1=C(C)NC2=C(C(=O)CC(c3cccs3)C2)C1c1ccsc1 (stereo not given),2,2.4*,12%,12,i,1.1
COc1ccc(CCN(Cc2cc3cc(C)ccc3[nH]c2=O)C(=O)N2CCCC2)cc1OC,5,1.2,4%,6,i,1
CS(=O)(=O)N(CC(=O)N1CCC(C(N)=O)CC1)c1ccc(Oc2ccccc2)cc1,22,1.1,7%,0,i,1
Cc1nc(-c2ccccc2)cc(=O)[nH]1,4,1.1,5%,10,i,1
Cn1c(N)c(C(=O)COC(=O)Cn2cc(C(F)(F)F)ccc2=O)c(=O)n(C)c1=O,3,1.1,4%,8,i,1
COc1ccc(-c2[nH]nc3oc(=O)cc(C)c23)cc1,7,2.2*,5%,3,x,1
CC(C)Nc1nc2n(c(=O)n1)CCN2C(C)C,8,1.1,5%,0,i,1
CN1CCN(C(=O)c2cc3c(ccc4ccccc43)oc2=O)CC1,15,3.9*,9%,3,x,1
CCN(CC)CCCN(Cc1cc2cc3c(cc2[nH]c1=O)OCO3)C(=O)Nc1ccccc1OC,7,2.8*,15%,5,+,1.2
COc1ccc(-c2nc(C#N)c(N3CCN(c4ccccc4)CC3)o2)cc1,10,1.4,6%,6,i,0.99
CC1CC(C)CN(c2oc(-c3ccccc3Cl)nc2C#N)C1 (stereo not given),5,3.2*,3%,0,x,1.1
c1cncc(-c2nc3c4ccccc4nc(N4CCC(N5CCCCC5)CC4)n3n2)c1,3,1,3%,10,i,0.99
